Measurements reported in the OligoGym collection.

The sequences below were run against C1QTNF1 (assay: pooled miR-30 sensor sort-seq; sequence = guide strand). Conditions: shRNA.
Further: reference of the scale not given here.

Row | Sequence | sensor-assay potency score (higher = more potent)
1 | TGTATTTTTCATGTTGTTCTTC | 0.442
2 | TCGATCTCCGCGGTCACCCTTC | -1.09
3 | TCACAGCAGCGCAAGCACCGGG | -0.832
4 | TAGCAGTAGAACTTGCCGGTGA | 0.148
5 | TTCATGTTGTTCTTCAGCCCTC | -0.239
6 | TAGAGGTTCACGAACTCCGTGT | 0.258
7 | TTGGAGGCCTCGATCTCCGCGG | -1.29
8 | TTGTTCTTCAGCCCTCTCGGCA | -1.05
9 | TAGGTGTCCAGCTCCTCGCTGA | -0.37
10 | AAGATAGTGATGTTGATCTGGG | -0.107
11 | TAGGTCTCCTTCTGGTTCCAGG | -0.883
12 | TAGAACTTGCCGGTGAACATGT | 0.14

Each sequence was assayed against C1orf101 in the same assay as above. Conditions: shRNA.

Row | Sequence | sensor-assay potency score (higher = more potent)
13 | TAGTGCATCATCTTTTGTCATT | -1.07
14 | TAACTTAATAGTACTTCTGGTA | -0.353
15 | TTCATGTAAACAACCACTCTGT | 0.256
16 | TAAACAACCACTCTGTGCCATA | -0.921
17 | TAAAAACACAGCAATCTCCAGA | -0.0485
18 | TAACTCTATAGTACCACAGAAA | -1.26
19 | TTGAATATTCACTAGGTCGAAA | -0.467
20 | TTGATAGATTTCCATGTCCTGC | -1.09
21 | TTGACTTCCATGTCTGTGCTTC | 0.808
22 | TTGGTTTCCTCTAATCTCCTTT | 0.267
23 | TTGTATTGTGCCATCATCCAAA | -0.463
24 | TCTAACTTAATAGTACTTCTGG | 0.677

Each sequence was assayed against C1orf105 in the same assay as above. Conditions: shRNA.

Row | Sequence | sensor-assay potency score (higher = more potent)
25 | TAGTGAATGTTTTCTGTTGGGA | 0.127
26 | TTGACATGTGGAGCACAGCTGT | -0.883
27 | TTGCCTATTGGTTCCTTTCTGG | 0.0888
28 | TATAACTCATACAATTCTCAAA | -1.37
29 | TTTGGGTTGATGAAGACTCATT | -1.17
30 | TACAATTCTCAAAGGATGCTTT | -0.234
31 | TTCATTTCTTGACATGTGGAGC | -1.06
32 | TTCTGGGCAAGGAAGAACGTTG | -0.752
33 | AACATCTGGAACTTGAAACAAA | -0.678
34 | TTTTCATTTCTTGACATGTGGA | -0.589
35 | TAAGCCAAGGAATCTTGTCAAA | -1.39
36 | TTTCATTTCTTGACATGTGGAG | 0.0387

What follows are sequences tested against C1orf106 in the same assay as above. Conditions: shRNA.

Row | Sequence | sensor-assay potency score (higher = more potent)
37 | TAGCTGAGGACACAGCCACTTG | -1.67
38 | TATTGAAGTATTTAGCACTAAA | -0.989
39 | TTGTAAGCCGCTCCGATCCTGC | -0.983
